Compounds without any hit were thinned out: in the full panel of roughly 79,000, 15% have a hit. A number with no mark means an inactive call. Calls of active or inactive are those of the source. Cut-off read from the data, not from the text of the source: active = growth inhibition above about 70%; inactive = the rest. *1 amine or outer side, *2 acyl side, *3 side chain or, on linkers, in order; H or OH if unused. Where a SMILES comes first, the peptide text is derived from it. Bridges are numbered along the chain shown (N, C = ends). Roman numbers before positions name the chains, in order. [ ]: non-standard residue; d: D form. Actinocin(9to1) = Cc1c2oc3c(C)ccc(C(=O)[*:1])c3nc-2c(C(=O)[*:2])c(N)c1=O; NMeT = CN[CH](C(=O)O)[CH](C)O; Sar = CNCC(=O)O

Consider 37 compounds from PubChem BioAssay (NCI).

Assay [1] can be described thus: NCI Yeast Anticancer Drug Screen. Data for the rad50 strain (AID 155).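 Note: 0% = growth of vehicle-only cultures of the same strain.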 The conditions noted are these: S. cerevisiae rad50 strain growth inhibition; at 50.0 µM; hits give high values. Summed up:
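Yeast carrying a defined DNA repair defect were exposed to test compounds, and growth was compared with vehicle-treated controls to give percent inhibition.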

Assay [2] in a line: NCI Yeast Anticancer Drug Screen. Data for the mec2-1 strain (AID 157). The conditions noted are these: S. cerevisiae mec2-1 strain, at 50.0 µM, hits give high values. Summed up:
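Mutant yeast (mec2-1) grown with compound; growth inhibition relative to vehicle control reported.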

Assay [3] can be described thus: NCI Yeast Anticancer Drug Screen. Data for the sgs1 mgt1 strain (AID 161).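 Note: 0% = growth of cultures given vehicle only.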 As to conditions: S. cerevisiae sgs1 mgt1 strain, at 50.0 µM, hits give high values. Summed up:
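Compounds are added to genetically altered yeast, and growth is compared with cultures given vehicle alone to give percent inhibition.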

A short description of assay [4]: NCI Yeast Anticancer Drug Screen. Data for the cln2 rad14 strain (AID 165).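 Note: 0% = growth equal to vehicle treated cultures.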 The conditions noted are these: S. cerevisiae cln2 rad14 strain, at 50.0 µM, hits give high values. In short, it runs like this: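 Readout is yeast growth inhibition versus vehicle-treated controls, using a strain with cln2 and rad14 alterations exposed to compound.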
Assay [5] is described as follows: NCI Yeast Anticancer Drug Screen. Data for the bub3 strain (AID 167). As to conditions: S. cerevisiae bub3 mutant strain, at 50.0 µM, hits give high values. Summed up: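 Compounds were applied to a genetically altered yeast strain carrying a cell-cycle control defect. Growth inhibition was scored against vehicle-treated controls.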
Assay [6] can be described thus: NCI Yeast Anticancer Drug Screen. Data for the mlh1 rad18 strain (AID 175). As to conditions: S. cerevisiae mlh1 rad18 strain growth inhibition; at 50.0 µM; hits give high values. Summed up: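 Genetically defined yeast (DNA repair-deficient) exposed to compounds; growth inhibition determined relative to vehicle.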

As to `CCCCCCCCCCCCOc1ccc(C(C)(C)C)cc1`, the growth inhibition is -12.2% in assay [1]; -12.8% in assay [2]; -22.1% in assay [3]; 7.85% in assay [4]; -36.8% in assay [5]; -11.7% in assay [6].
In the case of `Cc1cccc(-c2nc(-c3cnccn3)n(Cc3ccccc3)n2)c1`, the growth inhibition is -67.5% in assay [1]; -46.9% in assay [2]; -62% in assay [3]; -39.6% in assay [4]; -51.1% in assay [5]; -61.2% in assay [6].
As to `N#Cc1ccc2c(c1)Sc1ccccc1N2`, the growth inhibition was 7.5% in assay [1]; 3.05% in assay [2]; -2.9% in assay [3]; -43.4% in assay [4]; -31% in assay [5]; 21.7% in assay [6].
As for `COc1cc(/C=C/Cc2cc3c(cc2OCCO)OCO3)cc(OC)c1OC`, the growth inhibition was -1.05% in assay [1]; 0.3% in assay [2]; 7.6% in assay [3]; -11.7% in assay [4]; -4.65% in assay [5]; 19.6% in assay [6].
Turning to `COC(=O)CCC(CCC(=O)OC)([N+](=O)[O-])[N+](=O)[O-]`, the growth inhibition in assay [1] is 0.4%; in assay [2], -1.95%; in assay [3], 4.5%; in assay [4], -55.6%; in assay [5], 10.7%; in assay [6] it was 3.3%.
Turning to `CC(=O)NC1C(OC(C)C(=O)NC(C)C(=O)NC(CCC(=O)NCCCCCNc2ccc([N+](=O)[O-])c3[nH]c4ccccc4c(=O)c23)C(N)=O)C(O)C(CO)OC1(C)OCc1ccccc1` (configuration not stated), the growth inhibition in assay [1] was 13%; in assay [2], 13.1%; in assay [3], 27.2%; in assay [4], 23.9%; in assay [5] it was 19.9%; in assay [6] it was 32.9%.
`Nc1ccc(C2NC=CN2)cc1`: the growth inhibition was -12.1% in assay [1]; -7.65% in assay [2]; -0.7% in assay [3]; 29.8% in assay [4]; -3.15% in assay [5]; -1.65% in assay [6].
For `O=C1CC(c2ccccc2)S(=O)(=O)c2ccccc2N1` (configuration not stated), the growth inhibition in assay [1] was -13.6%; in assay [2] it was -8.5%; in assay [3], 1.5%; in assay [4], 10.2%; in assay [5] it was 11.3%; in assay [6], 1.45%.
Take `CCSC1=C(C)N(C=NC(C)(C)C)CC1`: the growth inhibition in assay [1] was -3.7%; in assay [2], -23.5%; in assay [3], -38%; in assay [4] it was 7.4%; in assay [5] it was -28.8%; in assay [6], -14%.
On to `O=S(=O)(Cl)c1ccc(I)cc1`, for which the growth inhibition is -5.2% in assay [1]; -21.2% in assay [2]; -12.3% in assay [3]; 22.4% in assay [4]; -2.2% in assay [5]; -20.6% in assay [6].
For the compound `COc1cccc(-c2ccccc2)c1`, the growth inhibition was 7.35% in assay [1]; 10.9% in assay [2]; -11.3% in assay [3]; 3.2% in assay [4]; 14.6% in assay [5]; -16.6% in assay [6].
Turning to `CCCCCCN(CCCCCC)CC(O)c1c(Cl)ccc2ccccc12` (configuration not stated), the growth inhibition in assay [1] is 99.1% (active); in assay [2], 96.5% (active); in assay [3], 99.3% (active); in assay [4], 98.6% (active); in assay [5] it was 96.4% (active); in assay [6] it was 98.5% (active).
Turning to `O=C(O)c1cc(Br)c(O)cc1O`, the growth inhibition is -11.4% in assay [1]; -17.6% in assay [2]; -3.35% in assay [3]; 9.35% in assay [4]; -5.25% in assay [5]; 7% in assay [6].
As to `CC(CCC(=O)O)(CCC(=O)O)[N+](=O)[O-]`, the growth inhibition is 0.85% in assay [1]; -1.1% in assay [2]; 12.2% in assay [3]; -6.6% in assay [4]; 12.6% in assay [5]; -8.8% in assay [6].
Regarding `COc1ccccc1/C=C/C(=O)N1CCC2(CC1)C(=O)N(C)CN2c1ccccc1`, the growth inhibition in assay [1] is -16%; in assay [2], 8.45%; in assay [3] it was -17.3%; in assay [4], -15.1%; in assay [5] it was -0.35%; in assay [6], -2.4%.
With `Cc1ccc(N=CC=C2C=CN(O)C=C2)nc1`, the growth inhibition in assay [1] is -8%; in assay [2], -10.9%; in assay [3] it was -0.85%; in assay [4], -19.2%; in assay [5], -19.1%; in assay [6], -10.5%.
As to `c1ccc2c(CN3CCCCC3)cccc2c1`, the growth inhibition was -6.1% in assay [1]; -19.1% in assay [2]; -4.05% in assay [3]; 5.5% in assay [4]; -15.2% in assay [5]; -13.9% in assay [6].
Take `CNc1ccc2c(c1)C(=O)c1ccccc1-2`: the growth inhibition in assay [1] is 11.1%; in assay [2], 14.4%; in assay [3], -5.55%; in assay [4] it was 19.9%; in assay [5] it was 1.35%; in assay [6], -11.4%.
Regarding `Cc1cccc(C2=N/C(=C\c3ccccc3)C(=O)O2)c1`, the growth inhibition was 7.15% in assay [1]; 7.5% in assay [2]; 18.8% in assay [3]; 10.8% in assay [4]; 5.75% in assay [5]; 5.35% in assay [6].
On to `Cc1c2oc3c(C)ccc(C(=O)NC4C(=O)NC(C(C)C)C(=O)N5CCCC5C(=O)N(C)CC(=O)N(C)C(C(C)O)C(=O)OC4C)c3nc-2c(C(=O)NC2C(=O)NC(C(C)C)C(=O)N3CCCC3C(=O)N(C)CC(=O)N(C)C(C(C)O)C(=O)OC2C)c(N)c1=O` (configuration not stated) (I: TVP[Sar][NMeT] / II: TVP[Sar][NMeT]; ester I:1-I:C, II:1-II:C; linker I:N-II:N via Actinocin(9to1); configuration not given here), for which the growth inhibition in assay [1] is 19.4%; in assay [2] it was -21%; in assay [3], -3.3%; in assay [4] it was 31.3%; in assay [5] it was -5.3%; in assay [6], -52.5%.
Turning to `COCCn1nc(-c2ccc(Cl)cc2)c(-c2ccc(Cl)cc2)c(C(C)=O)c1=O`, the growth inhibition in assay [1] is 12.2%; in assay [2], -5.15%; in assay [3] it was 0.9%; in assay [4], 9.05%; in assay [5], -1.7%; in assay [6], -7.85%.
As for `O=S(=O)(c1ccccc1)c1ccccn1`, the growth inhibition in assay [1] is -13.1%; in assay [2], -13.2%; in assay [3], -19.9%; in assay [4] it was 6.2%; in assay [5], 3.7%; in assay [6], -22.1%.
On to `COC(=O)c1ccccc1NC(=O)C(=O)NNC(=O)c1ccncc1`, for which the growth inhibition was 10.3% in assay [1]; -3% in assay [2]; -4.4% in assay [3]; 7.55% in assay [4]; -0.8% in assay [5]; 22.1% in assay [6].
As to `O=C(O)CS(=O)(=O)O`, the growth inhibition in assay [1] is 11.2%; in assay [2], 0.45%; in assay [3], -4.3%; in assay [4], 5.3%; in assay [5], 0.75%; in assay [6] it was 5.55%.
Regarding `CCCCCCCc1ccc(N=Cc2ccc(OCCC)cc2)cc1`, the growth inhibition in assay [1] was 98.8% (active); in assay [2], 99.3% (active); in assay [3], 98.9% (active); in assay [4] it was 99% (active); in assay [5], 97.7% (active); in assay [6], 99.2% (active).
Regarding `CN(C)CC1=C(O)c2ccccc2C(=O)C1=O`, the growth inhibition in assay [1] is -0.25%; in assay [2] it was -1.2%; in assay [3], 1.1%; in assay [4], 13.7%; in assay [5], 31.6%; in assay [6] it was -4.2%.
Regarding `CCOc1ccccc1C=Nc1cc(C(C)C)c(O)cc1C`, the growth inhibition in assay [1] was -10.2%; in assay [2] it was -17.2%; in assay [3] it was 5.6%; in assay [4], -4.6%; in assay [5] it was 0.85%; in assay [6], -12.3%.
For `CCOC(=O)C1Sc2c(c(=O)n(C)c3ccccc23)C1=O` (configuration not stated), the growth inhibition in assay [1] is 34.1%; in assay [2], 36.6%; in assay [3], 34.1%; in assay [4], 40.7%; in assay [5], -8.45%; in assay [6], 41.2%.
On to `COc1ccc(/C=C/C(=O)c2c(-c3ccccc3)nn(C)c(=O)c2N2CCCC2)cc1`, for which the growth inhibition is -23.8% in assay [1]; -20.3% in assay [2]; -33.2% in assay [3]; -24.4% in assay [4]; -11.2% in assay [5]; -34.1% in assay [6].
`Cc1ccc(C)c2c1C1CCCCC3(OCCCO3)C21O` (configuration not stated): the growth inhibition is -4.2% in assay [1]; -6.3% in assay [2]; -44.2% in assay [3]; -6.9% in assay [4]; -24.2% in assay [5]; -0.85% in assay [6].
As to `O=C(O)c1cc(=O)c2c([nH]c3ccccc32)s1`, the growth inhibition in assay [1] is -4.9%; in assay [2] it was -18.7%; in assay [3] it was -14.6%; in assay [4], 5.25%; in assay [5], -14.3%; in assay [6] it was 13.3%.
For the compound `O=C(CC1=NC2NN(c3ccccc3)C(=O)C2=C1CC(=O)c1ccc(F)cc1)c1ccc(F)cc1` (configuration not stated), the growth inhibition in assay [1] was 40.2%; in assay [2], 20.6%; in assay [3], 23.2%; in assay [4], 13.1%; in assay [5] it was 5.65%; in assay [6], 38.9%.
Take `C=C1SC(=Nc2ccc(Cl)cc2)N(c2nc(Cl)nc(Cl)n2)C12CCCCC2`: the growth inhibition in assay [1] is -16.4%; in assay [2] it was -21.1%; in assay [3], 19.4%; in assay [4] it was 14%; in assay [5], 10.2%; in assay [6], 20.6%.
In the case of `CCOc1ccc(C(=O)CCC(=O)Nc2ccc(Br)cc2)cc1`, the growth inhibition in assay [1] is 13.1%; in assay [2], 5.8%; in assay [3], 13.1%; in assay [4], -7.3%; in assay [5], 8.75%; in assay [6], 20.4%.
As to `N#CC(c1cnc2ccccc2n1)c1cccc2ccccc12` (configuration not stated), the growth inhibition was -0.3% in assay [1]; 5.9% in assay [2]; 1% in assay [3]; -5.75% in assay [4]; -5.3% in assay [5]; 13% in assay [6].
Take `Cc1ccc(OS(=O)(=O)NC(=O)NCc2ccco2)cc1`: the growth inhibition in assay [1] was 18.8%; in assay [2], 4.9%; in assay [3], 7.7%; in assay [4], 8.9%; in assay [5] it was 3.95%; in assay [6], 4.35%.
With `CN1c2ccccc2N(C(=O)c2ccccc2)C(CC(=O)O)c2cccn21` (configuration not stated), the growth inhibition in assay [1] was -22.4%; in assay [2], -40.5%; in assay [3], -33.1%; in assay [4], 23.8%; in assay [5], -45%; in assay [6], -16.3%.
